Measurements as given in PubChem BioAssay AID1159580 (chemical genetic matrix, 2015).
Several values for one entry are separate records, joined by “and”; a condition that tells them apart may be missing. Identical values can stand only once. The campaign covered roughly 5,500 compounds. About 2,000 (36%) were called active. Roughly 18% stayed inconclusive and do not appear here. Rule as the data show it: active = normalized growth mostly below about 0.91 (no sharp cut-off); inconclusive = no clear call, values can overlap the other calls; inactive = mostly above about 0.92. The list shows a part of the results.

Assay: chemical genetic growth profiling, strain panel (AID 1159580);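 also: tested at 20 µM; growth read once vehicle control cultures reached saturation at 30 °C; 1 = growth at the plate median or of vehicle wells; lower values mean less growth of the strain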
Details: S. cerevisiae deletion strains, growth OD

Measured: normalized growth

CCC(=O)OC1[C@@H]2CC3=C4CC(=O)O[C@@H](c5ccoc5)[C@]4(C)CCC3[C@@](C)(C2=O)[C@@H](CC(=O)OC)C1(C)C (stereo partly specified)
inactive: locus YAL021C, strain ccr4, stronger effect = lower value 1.03 | locus YAL026C, strain drs2, stronger effect = lower value 0.973 | locus YAL030W, strain snc1, stronger effect = lower value 0.998 | locus YBL061C, strain skt5, stronger effect = lower value 0.992 | locus YBR009C, strain hhf1, stronger effect = lower value 0.992 | locus YBR021W, strain FUR4, stronger effect = lower value 1.01 | locus YBR023C, strain chs3, stronger effect = lower value 0.995 | locus YBR171W, strain sec66, stronger effect = lower value 0.983 | locus YBR229C, strain ROT2, stronger effect = lower value 1 | locus YBR231C, strain swc5, stronger effect = lower value 0.989 | locus YBR279W, strain paf1, stronger effect = lower value 0.999 | locus YCL011C, strain gbp2, stronger effect = lower value 1.01 | locus YCL016C, strain dcc1, stronger effect = lower value 1.01 | locus YCL029C, strain bik1, stronger effect = lower value 1.02 | locus YCL061C, strain MRC1, stronger effect = lower value 0.998 | locus YCL069W, strain vba3, stronger effect = lower value 0.995 | locus YCR088W, strain abp1, stronger effect = lower value 0.996 | locus YDL005C, strain med2, stronger effect = lower value 0.978 | locus YDL035C, strain GPR1, stronger effect = lower value 1 | locus YDL040C, strain nat1, stronger effect = lower value 0.976 | locus YDL074C, strain BRE1, stronger effect = lower value 1.01 | locus YDL101C, strain DUN1, stronger effect = lower value 1 | locus YDL185W, strain tfp1, stronger effect = lower value 1.02 | locus YDL192W, strain arf1, stronger effect = lower value 1.01 | locus YDR001C, strain nth1, stronger effect = lower value 0.992 | locus YDR069C, strain doa4, stronger effect = lower value 0.982 | locus YDR101C, strain arx1, stronger effect = lower value 1.02 | locus YDR137W, strain rgp1, stronger effect = lower value 0.901 | locus YDR159W, strain sac3, stronger effect = lower value 0.991 | locus YDR162C, strain NBP2, stronger effect = lower value 0.999 | locus YDR195W, strain ref2 0.984 | locus YDR297W, strain sur2, stronger effect = lower value 0.994 | locus YDR318W, strain mcm21, stronger effect = lower value 1.01 | locus YDR334W, strain swr1, stronger effect = lower value 0.982 | locus YDR335W, strain msn5, stronger effect = lower value 0.996 | locus YDR388W, stronger effect = lower value 1.01 | locus YDR392W, strain spt3, stronger effect = lower value 0.837 | locus YDR502C, strain sam2, stronger effect = lower value 1.02 | locus YEL003W, strain gim4, stronger effect = lower value 0.989 | locus YEL037C, strain rad23, stronger effect = lower value 0.984 | locus YEL061C, strain CIN8 (second series), stronger effect = lower value 0.986 | locus YEL061C, strain CIN8, stronger effect = lower value 0.992 | locus YER015W, strain faa2, stronger effect = lower value 1 | locus YER016W, strain bim1, stronger effect = lower value 0.991 | locus YER110C, stronger effect = lower value 1.02 | locus YER111C, strain swi4, stronger effect = lower value 0.977 | locus YER155C, strain BEM2 (second series), stronger effect = lower value 1 | locus YER155C, strain BEM2, stronger effect = lower value 0.998 | locus YER167W, strain BCK2, stronger effect = lower value 0.994 | locus YFR010W, strain ubp6, stronger effect = lower value 0.984 | locus YGL078C, strain dbp3, stronger effect = lower value 1 | locus YGL086W, strain mad1, stronger effect = lower value 1 | locus YGL167C, strain pmr1, stronger effect = lower value 0.989 | locus YGL173C, strain kem1, stronger effect = lower value 0.979 | locus YGL227W, strain vid30, stronger effect = lower value 0.988 | locus YGL240W, strain doc1, stronger effect = lower value 0.99 | locus YGL248W, strain PDE1, stronger effect = lower value 1 | locus YGL253W, strain hxk2, stronger effect = lower value 0.954 | locus YGR135W, strain pre9, stronger effect = lower value 1.02 | locus YGR252W, strain gcn5, stronger effect = lower value 1.05 | locus YHR013C, strain ard1, stronger effect = lower value 0.966 | locus YHR027C, strain rpn1, stronger effect = lower value 0.988 | locus YHR030C, strain SLT2, stronger effect = lower value 1 and 0.969 | locus YHR079C, strain IRE1 (second series), stronger effect = lower value 1.01 | locus YHR079C, strain IRE1, stronger effect = lower value 0.987 | locus YHR094C, strain hxt1, stronger effect = lower value 1.01 | locus YHR129C, strain ARP1, stronger effect = lower value 1 | locus YHR142W, strain chs7, stronger effect = lower value 1.01 | locus YHR200W, strain rpn10, stronger effect = lower value 1.02 | locus YIL066C, strain RNR3, stronger effect = lower value 0.999 | locus YIL073C, strain SPO22, stronger effect = lower value 1.05 | locus YIL125W, strain kgd1, stronger effect = lower value 1.01 | locus YIR030C, strain dcg1, stronger effect = lower value 1.01 | locus YJL092W, strain hpr5, stronger effect = lower value 0.995 | locus YJL095W, strain BCK1 (second series), stronger effect = lower value 0.995 | locus YJL095W, strain BCK1, stronger effect = lower value 0.992 and 0.999 | locus YJL115W, strain asf1, stronger effect = lower value 0.989 | locus YJL129C, strain trk1, stronger effect = lower value 0.974 | locus YJL134W, strain LCB3, stronger effect = lower value 0.998 | locus YJL154C, strain vps35, stronger effect = lower value 0.996 | locus YJL164C, strain tpk1, stronger effect = lower value 1.01 | locus YJL166W, strain qcr8, stronger effect = lower value 1 | locus YJL168C, strain set2, stronger effect = lower value 1 | locus YJL187C, strain SWE1 (second series), stronger effect = lower value 1.01 | locus YJL187C, strain SWE1, stronger effect = lower value 0.998 | locus YJR043C, strain POL32, stronger effect = lower value 1.02
